Results published in PubChem BioAssay (Tox21).
A number with no mark means an inactive call. Results filed as inconclusive are left out. Where a call stands in place of a potency, no number is given. Activity calls are given as the source filed them. Unless noted, the call rests on the fitted dose curve; in most records, active means well fitted curve in the direction sought with a large enough effect in the repeat runs; inconclusive means weak or mixed curves; inactive means no such curve, though single readings can be large; an effect the other way counts as inactive or inconclusive.

Experiments:
[1] = qHTS RealTime-Glo MT Cell Viability Assay in HepG2 cells - 32 hour (AID 1224877); further: nearly all actives have a fitted effect of over 55% in size
Outline: (§1)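 Compound treatment began 5 h after plating HepG2 cells (600/well) with NanoLuc luciferase and prosubstrate. Plates stayed at 37 C for 40 h; luminescence was captured at six time points, 0 h through 40 h.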

[2] = A CellTox Green Cytotoxicity Assay to monitor cytotoxicity in HepG2 cells - 24 hour (AID 1224878); further: nearly all actives have a fitted effect of over 45% in size
Outline: (§2)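 HepG2 cells were seeded together with the CellTox Green dye at 600 cells/well, left 5 h at 37 C/5% CO2, then given compounds in DMSO. Fluorescence from dye bound to dead-cell DNA was read repeatedly over 40 h of treatment at 37 C.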

[3] = A CellTox Green Cytotoxicity Assay to monitor cytotoxicity in HepG2 cells - 40 hour (AID 1224879); further: nearly all actives have a fitted effect of over 40% in size; further: potency means the concentration at half of the fitted maximal effect
Outline: as §2

[4] = qHTS RealTime-Glo MT Cell Viability Assay in HEK293 cells - 0 hour (AID 1224880); further: top concentration of the series differs between compounds; nearly all actives have a fitted effect of over 45% in size
Outline: (§3)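 HEK293 cells mixed with RealTime-Glo reagents (NanoLuc plus cell-permeant prosubstrate) at 600 cells/well, preincubated 5 h at 37 C/5% CO2, then given 23 nL compound in DMSO. Nonlytic luminescence from viable cells was read at 0, 8, 16, 24, 32 and 40 h.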

[5] = A CellTox Green Cytotoxicity Assay to monitor cytotoxicity in HEK293 cells - 32 hour (AID 1224881); further: nearly all actives have a fitted effect of over 40% in size
Outline: (§4)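 HEK293 cells premixed with CellTox Green dye were seeded at 600 cells/well and left 5 h at 37 C/5% CO2 before pin transfer of 23 nL compound in DMSO. Fluorescence from dye bound to dead-cell DNA was read during 40 h treatment.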

[6] = A CellTox Green Cytotoxicity Assay to monitor cytotoxicity in HepG2 cells - 0 hour (AID 1224882); further: nearly all actives have a fitted effect of over 35% in size
Outline: as §2

[7] = A CellTox Green Cytotoxicity Assay to monitor cytotoxicity in HepG2 cells - 32 hour (AID 1224883); further: nearly all actives have a fitted effect of over 50% in size
Outline: as §2

[8] = qHTS RealTime-Glo MT Cell Viability Assay in HepG2 cells - 16 hour (AID 1224885); further: nearly all actives have a fitted effect of over 50% in size
Outline: as §1

[9] = qHTS RealTime-Glo MT Cell Viability Assay in HEK293 cells - 24 hour (AID 1224886); further: nearly all actives have a fitted effect of over 50% in size; further: potency means the concentration at half of the fitted maximal effect; on activity change, negative = cytotoxicity: top concentration of the series differs between compounds
Outline: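 Quantitative high-throughput screen of the Tox21 10K library in HEK293: cells and RealTime-Glo reagents plated together, compound added at 5 h, luminescence monitored through 40 h at 37 C.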

[10] = qHTS RealTime-Glo MT Cell Viability Assay in HEK293 cells - 8 hour (AID 1224887); further: top concentration of the series differs between compounds; nearly all actives have a fitted effect of over 50% in size
Outline: as §3

[11] = A CellTox Green Cytotoxicity Assay to monitor cytotoxicity in HEK293 cells - 16 hour (AID 1224888); further: nearly all actives have a fitted effect of over 35% in size
Outline: as §4

[12] = qHTS RealTime-Glo MT Cell Viability Assay in HepG2 cells - 0 hour (AID 1224889); further: nearly all actives have a fitted effect of over 50% in size
Outline: as §1

[13] = A CellTox Green Cytotoxicity Assay to monitor cytotoxicity in HepG2 cells - 8 hour (AID 1224890); further: nearly all actives have a fitted effect of over 45% in size
Outline: as §2

[14] = qHTS assay to identify small molecule antagonists of the estrogen receptor alpha (ER-alpha) signaling pathway using the BG1 cell line in the presence of 0.1 nM 17-beta-estradiol - cell viability counter screen (AID 1259241); further: nearly all actives have a fitted effect of over 40% in size
Outline: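 Measures cytotoxicity alongside the ER-alpha antagonist readout: VM7Luc4E2 cells, charcoal-stripped serum, 0.1 nM 17beta-estradiol final, 22 hr compound incubation at 37C, CellTiter-Fluor fluorescence.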

[15] = qHTS assay to identify small molecule antagonists of the androgen receptor (AR) signaling pathway using the MDA cell line in the presence of 0.5 nM R1881 - cell viability counter screen (AID 1259242); further: nearly all actives have a fitted effect of over 45% in size
Outline: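 MDA-kb2 cells (human breast carcinoma, stably carrying MMTV-luciferase reporter) were exposed to compounds with 0.5 nM R1881 (final) for 16 hr at 37C, 0% CO2; viability then read as live-cell protease fluorescence (CellTiter-Fluor, 30 min) in the same wells.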

[16] = molecular target: Estrogen receptor (Homo sapiens) (UniProt P03372); assay: qHTS assay to identify small molecule antagonists of the estrogen receptor alpha (ER-alpha) signaling pathway using the BG1 cell line in the presence of 0.1 nM 17-beta-estradiol (AID 1259244); further: nearly all actives have a fitted effect of over 50% in size
Outline: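 VM7Luc4E2 cells (endogenous full-length ER-alpha, stable 4xERE-luciferase) were grown 5 days in phenol red-free medium with charcoal-stripped FBS, then exposed 22 h at 37C to compounds plus 0.1 nM (final) 17beta-estradiol; ONE-Glo luminescence read-out.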

[17] = qHTS assay to identify small molecule phospholipidosis (PLD) inducers (AID 1259344; active means well fitted curve in the direction sought with a large enough effect; an effect the other way counts as inactive or inconclusive)
Outline: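 Phospholipidosis is scored by imaging LipidTOX-stained pits in HepG2 cells exposed to compound for 24 h at 37 C; pit counts and integrated intensities per well and per cell serve as outputs.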

[18] = qHTS assay to identify small molecule HDAC inhibitors (AID 1259364)
Outline: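 Wild-type HCT-116 cells were plated overnight, exposed to compounds for 2 h at 37 °C, then given HDAC-Glo class I/II luminogenic reagent for 30 min at room temperature before luminescence was read.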

[19] = A CellTox Green Cytotoxicity Assay to monitor cytotoxicity in HEK293 cells - 8 hour (AID 1224884); further: nearly all actives have a fitted effect of over 35% in size
Outline: as §4

[20] = molecular target: Androgen receptor (Homo sapiens) (UniProt P10275); assay: qHTS assay to identify small molecule antagonists of the androgen receptor (AR) signaling pathway using the MDA cell line in the presence of 0.5 nM R1881 (AID 1259243); further: nearly all actives have a fitted effect of over 50% in size
Outline: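 MDA-kb2 human breast carcinoma cells carrying an MMTV-luciferase reporter (AR- and GR-responsive) were plated, rested 5 hr at 37C, dosed with compounds, then stimulated with 0.5 nM R1881 (final) for 16 hr; luminescence was read after ONE-Glo.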

Sequence of Androgen receptor (Homo sapiens) (P10275 whole entry, looked up): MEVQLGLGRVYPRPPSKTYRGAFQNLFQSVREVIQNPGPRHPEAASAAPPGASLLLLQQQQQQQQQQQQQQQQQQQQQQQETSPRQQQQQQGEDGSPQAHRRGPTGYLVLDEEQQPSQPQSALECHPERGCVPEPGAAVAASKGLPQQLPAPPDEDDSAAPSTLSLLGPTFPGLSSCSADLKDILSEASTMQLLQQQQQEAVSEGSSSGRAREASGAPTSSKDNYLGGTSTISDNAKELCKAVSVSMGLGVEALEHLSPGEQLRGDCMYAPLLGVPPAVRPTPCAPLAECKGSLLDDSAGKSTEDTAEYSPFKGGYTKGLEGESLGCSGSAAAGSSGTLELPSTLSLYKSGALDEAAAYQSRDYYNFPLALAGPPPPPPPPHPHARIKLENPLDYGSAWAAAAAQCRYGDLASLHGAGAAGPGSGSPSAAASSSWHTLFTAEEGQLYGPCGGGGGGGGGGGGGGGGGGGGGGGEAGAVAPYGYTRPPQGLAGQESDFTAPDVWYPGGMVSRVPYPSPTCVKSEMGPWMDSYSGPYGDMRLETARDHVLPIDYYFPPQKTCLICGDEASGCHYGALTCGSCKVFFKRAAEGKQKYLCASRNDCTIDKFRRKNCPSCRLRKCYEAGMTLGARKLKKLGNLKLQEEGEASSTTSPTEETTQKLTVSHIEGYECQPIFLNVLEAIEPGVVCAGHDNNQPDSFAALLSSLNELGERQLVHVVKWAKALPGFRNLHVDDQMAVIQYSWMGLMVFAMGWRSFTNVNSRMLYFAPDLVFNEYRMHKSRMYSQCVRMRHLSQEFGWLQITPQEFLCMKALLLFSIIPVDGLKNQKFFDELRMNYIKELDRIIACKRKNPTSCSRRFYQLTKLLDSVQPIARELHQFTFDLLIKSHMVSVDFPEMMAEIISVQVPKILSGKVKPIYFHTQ
Sequence of Estrogen receptor (Homo sapiens) (P03372 whole entry, looked up): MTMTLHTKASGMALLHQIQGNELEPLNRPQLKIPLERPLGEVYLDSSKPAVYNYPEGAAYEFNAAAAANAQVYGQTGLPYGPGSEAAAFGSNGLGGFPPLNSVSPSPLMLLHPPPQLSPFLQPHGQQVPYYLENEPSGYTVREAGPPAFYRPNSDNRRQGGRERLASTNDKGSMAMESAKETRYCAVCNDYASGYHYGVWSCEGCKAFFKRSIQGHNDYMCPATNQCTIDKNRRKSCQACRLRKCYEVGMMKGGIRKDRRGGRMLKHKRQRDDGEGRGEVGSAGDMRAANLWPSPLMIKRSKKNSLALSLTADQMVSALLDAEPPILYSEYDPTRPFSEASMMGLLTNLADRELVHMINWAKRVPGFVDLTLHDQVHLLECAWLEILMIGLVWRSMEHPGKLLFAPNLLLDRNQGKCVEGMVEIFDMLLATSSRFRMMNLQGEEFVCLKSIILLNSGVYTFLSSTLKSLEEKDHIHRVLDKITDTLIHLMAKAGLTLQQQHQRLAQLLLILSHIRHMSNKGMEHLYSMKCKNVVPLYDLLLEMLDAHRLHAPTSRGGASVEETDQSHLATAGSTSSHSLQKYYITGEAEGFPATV

O=C(O)[C@H](O)c1ccccc1
outcome [1]: inactive | Potency [2]: inactive | Potency [3]: inactive | Potency [4]: inactive | Potency [5]: inactive | Potency [6]: inactive | Potency [7]: inactive | outcome [8]: inactive | Potency [9]: inactive | Potency [10]: inactive | Potency [11]: inactive | Potency [12]: inactive | Potency [13]: inactive | outcome [14]: inactive | outcome [15]: inactive | outcome [16]: inactive | outcome [17]: inactive

C=C(C)[C@@H]1CC=C(C)C(=O)C1
outcome [1]: inactive | Potency [2]: inactive | Potency [3]: inactive | Potency [4]: inactive | Potency [5]: inactive | Potency [6]: inactive | Potency [7]: inactive | outcome [8]: inactive | Potency [9]: inactive | Potency [10]: inactive | Potency [11]: inactive | Potency [12]: inactive | Potency [13]: inactive | outcome [14]: inactive | outcome [15]: inactive | Potency [18]: inactive

CCCC(=O)OCCC(C)CCC=C(C)C (stereo unspecified)
outcome [1]: inactive | Potency [2]: inactive | Potency [3]: inactive | Potency [5]: inactive | Potency [6]: inactive | Potency [7]: inactive | Potency [19]: inactive | outcome [8]: inactive | Potency [9]: inactive | Potency [10]: inactive | Potency [11]: inactive | Potency [13]: inactive | outcome [14]: inactive | outcome [15]: inactive | Potency [18]: inactive

CC(C)CO
outcome [1]: inactive | Potency [2]: inactive | Potency [3]: inactive | Potency [4]: inactive | Potency [6]: inactive | Potency [7]: inactive | Potency [19]: inactive | outcome [8]: inactive | Potency [9]: inactive | Potency [10]: inactive | Potency [12]: inactive | Potency [13]: inactive | outcome [14]: inactive | outcome [15]: inactive | outcome [16]: inactive | Potency [18]: inactive

[O]=[Mo](=[O])=[O]
activity change, negative = cytotoxic [1]: 0.396% [at 15.8 µM] | cytotoxicity [2]: -10.8% [at 15.8 µM] | cytotoxicity increase [3]: -15% [at 15.8 µM] | cytotoxicity increase [5]: -39.2% [at 15.8 µM] | cytotoxicity [6]: -4.74% [at 15.8 µM] | cytotoxicity increase [7]: -13.6% [at 15.8 µM] | cytotoxicity increase [19]: -27.3% [at 15.8 µM] | activity change, negative = cytotoxic [8]: 6.22% [at 15.8 µM] | activity change [11]: -32.5% [at 15.8 µM, active compounds read high] | activity change, negative = cytotoxicity [12]: 1.95% [at 15.8 µM] | cytotoxicity increase [13]: -8.17% [at 15.8 µM] | activity change, negative = cytotoxicity [14]: 0.14% [at 19 µM] | viability change, negative = cytotoxic [15]: 3.82% [at 19 µM] | activity change, negative = inhibition [16]: 3.96% [at 19 µM] | activity change, negative = inhibition [18]: 3.49% [at 19 µM]

CO/N=C(/C(=O)N[C@@H]1C(=O)N2C(C(=O)[O-])=C(C[n+]3ccn4ncccc43)CS[C@H]12)c1nsc(N)n1
outcome [1]: inactive | Potency [2]: inactive | Potency [3]: inactive | Potency [4]: inactive | Potency [5]: inactive | Potency [6]: inactive | Potency [19]: inactive | outcome [8]: inactive | Potency [9]: inactive | Potency [10]: inactive | Potency [11]: inactive | Potency [12]: inactive | Potency [13]: inactive | outcome [14]: inactive | outcome [15]: inactive | outcome [16]: inactive | outcome [17]: inactive | Potency [18]: inactive

CCC(C(=O)OCCN1CCOC(c2ccccc2)C1C)c1ccccc1 (stereo unspecified)
outcome [1]: inactive | Potency [2]: inactive | Potency [3]: inactive | Potency [4]: inactive | Potency [5]: inactive | Potency [6]: inactive | Potency [7]: inactive | outcome [8]: inactive | Potency [11]: inactive | Potency [12]: inactive | Potency [13]: inactive | outcome [14]: inactive | outcome [15]: inactive | outcome [16]: inactive | Potency [18]: inactive

CCC(=O)c1c(O)cc(O)cc1O
outcome [1]: inactive | Potency [2]: inactive | Potency [3]: inactive | Potency [4]: inactive | Potency [6]: inactive | Potency [7]: inactive | outcome [8]: inactive | Potency [9]: inactive | Potency [10]: inactive | Potency [12]: inactive | Potency [13]: inactive | outcome [14]: inactive | outcome [15]: inactive | Potency [20]: inactive | outcome [16]: inactive | outcome [17]: inactive | Potency [18]: inactive

CC(=O)CC(=O)Nc1ccc(C)cc1C
outcome [1]: inactive | Potency [2]: inactive | Potency [3]: inactive | Potency [4]: inactive | Potency [5]: inactive | Potency [6]: inactive | Potency [19]: inactive | outcome [8]: inactive | Potency [9]: inactive | Potency [10]: inactive | Potency [11]: inactive | Potency [12]: inactive | Potency [13]: inactive | outcome [14]: inactive | outcome [15]: inactive | Potency [20]: inactive | Potency [18]: inactive

COc1cc2c(cc1OC)C(=O)C(CC1CCN(Cc3ccccc3)CC1)C2 (stereo unspecified)
outcome [1]: inactive | Potency [2]: inactive | Potency [3]: 21.3 µM (active) | Potency [4]: inactive | Potency [5]: inactive | Potency [6]: inactive | Potency [19]: inactive | outcome [8]: inactive | Potency [9]: 21.3 µM (active) | Potency [12]: inactive | Potency [13]: inactive | outcome [14]: inactive | outcome [15]: inactive | Potency [20]: inactive | outcome [16]: inactive | outcome [17]: inactive | Potency [18]: inactive

CC(C)(C)NC[C@H](O)COc1cccc2c1CCCC2=O
outcome [1]: inactive | Potency [2]: inactive | Potency [3]: inactive | Potency [4]: inactive | Potency [5]: inactive | Potency [6]: inactive | Potency [7]: inactive | outcome [8]: inactive | Potency [9]: inactive | Potency [10]: inactive | Potency [12]: inactive | Potency [13]: inactive | outcome [14]: inactive | outcome [15]: inactive | outcome [16]: inactive | outcome [17]: inactive | Potency [18]: inactive

Cc1c(Cl)cccc1Cl
outcome [1]: inactive | Potency [2]: inactive | Potency [3]: inactive | Potency [4]: inactive | Potency [5]: inactive | Potency [6]: inactive | Potency [7]: inactive | outcome [8]: inactive | Potency [9]: inactive | Potency [10]: inactive | Potency [11]: inactive | Potency [12]: inactive | Potency [13]: inactive | outcome [14]: inactive | outcome [15]: inactive | outcome [16]: inactive | Potency [18]: inactive

[O-][n+]1cccc(/C(Cl)=N/OC[C@@H](O)CN2CCCCC2)c1
outcome [1]: inactive | Potency [2]: inactive | Potency [3]: inactive | Potency [4]: inactive | Potency [5]: inactive | Potency [6]: inactive | Potency [19]: inactive | outcome [8]: inactive | Potency [9]: inactive | Potency [10]: inactive | Potency [11]: inactive | Potency [12]: inactive | Potency [13]: inactive | outcome [14]: inactive | outcome [15]: inactive | Potency [20]: inactive | outcome [16]: inactive | Potency [18]: inactive

O=C1NC(c2ccccc2)(c2ccccc2)C(=O)N1COP(=O)(O)O
outcome [1]: inactive | Potency [2]: inactive | Potency [3]: inactive | Potency [4]: inactive | Potency [5]: inactive | Potency [6]: inactive | Potency [19]: inactive | outcome [8]: inactive | Potency [9]: inactive | Potency [10]: inactive | Potency [11]: inactive | Potency [12]: inactive | Potency [13]: inactive | outcome [14]: inactive | outcome [15]: inactive | Potency [20]: inactive

COc1ccc(CCO)cc1
outcome [1]: inactive | Potency [2]: inactive | Potency [3]: inactive | Potency [4]: inactive | Potency [5]: inactive | Potency [6]: inactive | Potency [19]: inactive | outcome [8]: inactive | Potency [9]: inactive | Potency [10]: inactive | Potency [11]: inactive | Potency [12]: inactive | Potency [13]: inactive | outcome [14]: inactive | outcome [15]: inactive | Potency [20]: inactive | Potency [18]: inactive

CCCCCCCCCCCCCBr
outcome [1]: inactive | Potency [2]: inactive | Potency [3]: inactive | Potency [5]: inactive | Potency [6]: inactive | Potency [7]: inactive | outcome [8]: inactive | Potency [11]: inactive | Potency [12]: inactive | Potency [13]: inactive | outcome [14]: inactive | outcome [15]: inactive | Potency [18]: inactive
